# TDP1 block – qHTS Assay for Inhibitors of Tyrosyl-DNA Phosphodiesterase (TDP1). recombinant TDP1, AlphaScreen DNA substrate cleavage. Potency, µM (highest dose often 130 µM), actives largely listed as inhibitors. 350,000 compounds, 0.28% hits. AID 485290, 2010; further: nearly all actives have a fitted effect of over 40% in size
# Target sequence (Q9NUW8 whole entry, looked up): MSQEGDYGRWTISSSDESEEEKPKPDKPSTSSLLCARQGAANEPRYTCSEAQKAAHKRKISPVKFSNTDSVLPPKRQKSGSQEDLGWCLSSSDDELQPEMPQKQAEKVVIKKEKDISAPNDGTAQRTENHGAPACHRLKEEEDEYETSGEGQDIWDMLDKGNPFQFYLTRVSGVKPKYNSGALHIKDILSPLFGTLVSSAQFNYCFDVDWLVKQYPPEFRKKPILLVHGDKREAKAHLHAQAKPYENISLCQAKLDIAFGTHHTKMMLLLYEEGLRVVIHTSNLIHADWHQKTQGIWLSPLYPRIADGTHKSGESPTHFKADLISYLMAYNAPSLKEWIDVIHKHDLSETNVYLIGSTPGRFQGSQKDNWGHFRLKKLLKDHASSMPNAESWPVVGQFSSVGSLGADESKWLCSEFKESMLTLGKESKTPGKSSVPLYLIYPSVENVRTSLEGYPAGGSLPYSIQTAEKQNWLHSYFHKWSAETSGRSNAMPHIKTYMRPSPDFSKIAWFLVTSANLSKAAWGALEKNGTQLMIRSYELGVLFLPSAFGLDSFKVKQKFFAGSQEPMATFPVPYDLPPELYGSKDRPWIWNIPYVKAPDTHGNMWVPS
#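 Signal: AlphaScreen proximity between streptavidin donor and anti-FITC acceptor beads on intact substrate. Reaction: Tdp1 1 nM, substrate 15 nM final, 5 min RT after 15 min compound preincubation.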
# ELG1 DNA repair – qHTS screen for small molecules that inhibit ELG1-dependent DNA repair in human embryonic kidney (HEK293T) cells expressing luciferase-tagged ELG1. AID 504467, 2011. 330,000 compounds, 2.3% hits. Potency, µM (series often up to 46.1 µM), usual class: inhibitors. HEK293T ELG1-luciferase reporter, luminescence, 16 h; DNA damage induced by 5-fluorouridine; further: nearly all actives have a fitted effect of over 55% in size
#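 Cells (2,000 per well) received 5-fluorouridine plus test compound or DMSO and were incubated 16 hr at 37 °C, 5% CO2. Luciferase activity was read by luminescence 30 min after ONE-Glo addition; signal suppression marked inhibition of damage-induced ELG1 function.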
# IL-1B inflam inh – qHTS for Inhibitors of Inflammasome Signaling: IL-1-beta AlphaLISA Primary Screen. THP-1 LPS/ATP IL-1B secretion, AlphaLISA, 16 h; active compounds read low. activity change, % at 57.5 µM. 360,000 compounds, 4.7% hits; in the data active means activity change below about -50%; inconclusive means mostly about -30% to -49%
#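 Secreted IL-1B measured by AlphaLISA bead assay after 16 h compound exposure of THP-1 cells; compounds (final up to 57.5 uM) added 1 h before LPS (250 ng/mL) and ATP (1.25 mM) stimulation; lower signal means less secretion.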
# TDP1 cell noCPT – qHTS for Inhibitors of human tyrosyl-DNA phosphodiesterase 1 (TDP1): qHTS in cells in absence of CPT; AID 686978, 2013; DT40 Tdp1-/- hTDP1 cells, no CPT, ATP luminescence, 48 h; Potency, µM (doses to about 46.2 µM), most hits filed as inhibitors; 420,000 compounds, 15% hits; further: nearly all actives have a fitted effect of over 55% in size
#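 No-CPT arm: Tdp1-/-;hTDP1 DT40 cells (400/well) plus compounds, incubated ≥48 hr at 37 °C. Readout CellTiter-Glo luminescence.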
# Giardia killer – Small Molecules that selectively kill Giardia lamblia: qHTS; Giardia lamblia trophozoite viability; activity change, % at 7.66 µM, hits read low; 340,000 compounds, 0.15% hits; AID 540267, 2011; in the data active means activity change below about -80%; inconclusive means between about -30% and that limit;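 further: parasites exposed to compound for two days anaerobically before the ATP read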
#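 Compounds were tested on trophozoites seeded at 100 cells/well and held 48 hrs at 37 deg C anaerobically. An ATP-based luminescent kit measured the remaining live cells.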
# DT40 TDP1 CPT – qHTS for Inhibitors of human tyrosyl-DNA phosphodiesterase 1 (TDP1): qHTS in cells in presence of CPT; Potency, µM (highest dose often 46.2 µM), hits mostly inhibitors; chicken DT40 Tdp1-/-;hTDP1 cells + 20 nM CPT, ATP luminescence, 48 h; 420,000 compounds, 12% hits; further: nearly all actives have a fitted effect of over 55% in size
#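 Cell growth measured by CellTiter-Glo luminescence after a minimum 48 h, 37 C compound exposure with 20 nM CPT in Tdp1-knockout DT40 cells stably expressing hTDP1, seeded 400/well; qHTS titration format.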
# Numbers stand for hits; – = inactive; ? = inconclusive; · = no result given; ! = repeats disagree; [ ] = another dose, or the depositor's remark. A selection: hits, their analogues and other compounds. The true share with any hit is near 19%. Unless noted, the call rests on the fitted dose curve; in most records, active means well fitted curve in the direction sought with a large enough effect; inconclusive means small, poorly fitted or top-dose-only effect, or another doubt; inactive means no such curve, though single readings can be large; an effect the other way counts as inactive or inconclusive.
SMILES,TDP1 block,ELG1 DNA repair,IL-1B inflam inh,TDP1 cell noCPT,Giardia killer,DT40 TDP1 CPT
COc1ccccc1CNc1nc(NCc2ccccc2F)c2sccc2n1,·,·,-83,4.1µM,·,2.9µM
CCSc1nc(-c2cccnc2)ccc1C#N,–,–,–,–,–,–
O=C(C1CCCCC1)N1C[C@@H](O)[C@H](n2cc(-c3ccc(F)cc3)nn2)C[C@@H]1c1ccc(Cl)cc1,·,·,–,?,·,?
OC(c1ccc(F)c(F)c1)c1nc(-c2ccoc2)cs1 (centres undefined),·,·,–,?,·,?
CC(C)(C)OC(=O)N1CCC(c2c(C(=O)N3CCC(c4ccccc4)C3)cnn2-c2ccc(Cl)cc2)CC1 (centres undefined),–,·,·,16µM,·,13µM
COc1cc(NC(=O)CSc2nc3nc(C)c(Cc4ccccc4)c(C)n3n2)cc(OC)c1,–,·,·,8.2µM,·,20.6µM
CN(CC(=O)NCCc1ccc(S(N)(=O)=O)cc1)CC(=O)Nc1ccccc1C(F)(F)F,–,–,–,–,–,–
COc1ccc(C(CNC(=O)c2ccc(S(=O)(=O)N3CCCC3)cc2)N(C)C)cc1OC (centres undefined),–,–,–,–,?,?
COc1ccc(C(=O)NCc2nnc(SCC(=O)Nc3nc4ccc(C)cc4s3)o2)cc1OC,–,?,–,2.3µM,–,4.1µM
COc1ccc(-c2oc(=O)c3cc(OC)c(OC)cc3c2C#CCCO)cc1,–,16µM,–,21µM,–,?
Cc1ccc(N(CC(=O)Nc2ccc(Br)cc2)S(=O)(=O)c2cccs2)cc1,–,·,·,–,·,–
Cc1cccc(C(=O)OCC(=O)c2c(C)[nH]c3ccccc23)c1O,–,?,–,?,–,?
COc1ccc(-c2nnc(-c3ccccc3O)o2)cc1,·,?,–,10.3µM,–,?
CCn1c(NCc2c[nH]c3ccccc23)nc2ccccc21,·,·,?,?,–,?
CC(=O)c1cc2ccccc2c2ccccc12,·,·,·,–,·,–
CC(=O)c1ccccc1NC(=O)COC(=O)CN1C(=O)C2CCCCC2C1=O (centres undefined),–,–,–,–,–,–
CCCCC(=O)NC(=S)Nc1nnn(CCC)n1,–,–,–,5.8µM,–,4.11µM
c1cncc(CNc2nc(-c3cccnc3)nc3ccccc23)c1,·,–,–,–,–,?
O=C(Nc1cccc([N+](=O)[O-])c1)c1cc2ccccc2cc1O,–,?,?,2.6µM,–,4.1µM
Cc1ccc(NC(=O)c2ccc(=O)[nH]n2)cc1C,·,?,–,–,–,–
CCOc1ccc(C(=O)Nc2ccc3oc(-c4ccc(C)cc4C)nc3c2)cc1Br,–[12.3 µM],·,·,13µM,·,?
CCCCN(C)CCNC(=O)c1cc2c(=O)[nH]c3ccccc3c2n1C,·,–,–,–,–,–
O=C(NNC(=O)c1cc2cc(Br)ccc2oc1=O)c1ccc(O)cc1O,25µM,?,–,9.2µM,–,5.2µM
Cc1c(C(O)CN2CCN(Cc3ccc4c(c3)OCO4)CC2)c2ccccc2n1C (centres undefined),–,?,–,–,–,?
CC(C)(O)C#Cc1ccc(CN2CCc3nnc(CNC(=O)c4cccc(F)c4)n3CC2)cc1,·,·,·,–,·,–
SMILES,TDP1 block,ELG1 DNA repair,IL-1B inflam inh,TDP1 cell noCPT,Giardia killer,DT40 TDP1 CPT
O=C(CCC1N=C2c3ccccc3N=C(SCC(=O)NCCc3ccccc3)N2C1=O)NCc1ccc(F)cc1 (centres undefined),–,·,·,?,·,?
COc1ccc2oc(C(=O)N(Cc3ccco3)Cc3cccs3)c(C)c2c1,·,–,–,?,–,?
O=C(Cc1cccs1)N1CCCC(c2nc3c(nnn3Cc3ccc(F)cc3)c(=O)[nH]2)C1 (centres undefined),–,?,–,–,–,–
COc1ccc(-c2nc(NCCCN(C)C)c3ccccc3n2)cc1,·,–,?,?,-99.0,–
Cc1ccc(C(=O)NCCSc2ccc(Cl)cc2)cc1S(=O)(=O)Nc1ccccc1,–,21µM,-93,?,–,?
CCOC(=O)c1nnn2c1nc(Nc1cccc(C(F)(F)F)c1)c1ccccc12,·,–,·,5.8µM,–,10µM
O=C(Nc1nc(-c2ccccn2)cs1)c1cccc(-n2cnnn2)c1,·,?,–,4.6µM,–,5.2µM
O=C(NCCc1ccccc1)c1ccc2c(c1)S(=O)(=O)c1cc(Cl)ccc1C2=O,–,?,–,–,–,20.6µM
COc1cc2c(cc1OC)C(COc1ccc3c(C)cc(=O)oc3c1)N(C(=O)c1cccc(OC)c1OC)CC2 (centres undefined),–,·,·,23µM,·,?
CN=C1c2c(-c3ccccc3)c3cc(OC)ccc3n2CCN1C,–,–,?,18µM,–,23µM
CC(OC(=O)C1CC(=O)N(Cc2ccccc2)C1)C(=O)Nc1cccc(C#N)c1 (centres undefined),–,–,–,–,–,–
CCOC(=O)N1CCN(C(=O)CSc2ncnc3sccc23)CC1,–,–,–,–,–,–
C=CCn1c(SCC(=O)N2CCCC2)nc2c([nH]c3ccccc32)c1=O,–,–,–,–,–,–
COCCCn1c(SCc2ccccc2)nc2cc(OC)c(OC)cc2c1=N,–,16.4µM,–,?,–,23.1µM
OC(COC(c1ccccc1)c1ccccc1)CN1CCc2ccccc2C1 (centres undefined),–,–,-87,21µM,–,?
Cc1nc2ncnn2c(N2CCC(C(=O)NC3CCCC3)CC2)c1Cc1ccccc1,–,–,–,–,–,–
CCOC1CCCc2oc(-c3ccc(OC)cc3)c(C#CCCO)c21 (centres undefined),·,·,·,16µM,·,?
CCCCSc1nnc2n(-c3ccc(OC)cc3)c(=O)c3c4c(sc3n12)COC(C(C)C)C4 (centres undefined),–,·,·,?,·,?
COC(=O)c1c(NC(=O)COc2ccc(Cl)cc2C)sc2c1CCCCC2,–[12.3 µM],·,·,–,·,–
COc1cccc(-c2nc(N3CCN(c4ccccc4)CC3)c3ccccc3n2)c1O,–,–,–,16µM,–,?
Cc1cccc(-n2[nH]c3c4c(ccc3c2=O)C(=O)c2ccccc2C4=O)c1,–,–,–,?,–,21µM

# Bioassay records deposited in PubChem BioAssay by National Center for Advancing Translational Sciences (NCATS).
